# Test results: the supplement of paper PMC11417369
# ± gives the standard deviation of the averaged measurements. Whole data set: some 25,000 sequences, median “ln(normalized median fluorescence intensity)” near 8.6, cut for the highest 2% near 10. Many of the other results were omitted from the sample, so the highest values are more common in it than they were.
# Tested on: PfAP2-EXP AP2 domain (GST-tagged)
# Test: gcPBM binding intensity (ln(normalized median fluorescence intensity)); higher = stronger DNA binding
# In short: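 Probes on an Agilent 4 × 180k array were primer-extended, double-stranded and 36 bp long, taken from intergenic genomic regions, with negative controls added. GST-tagged P. falciparum DNA-binding domains from E. coli, about 25 μg on average, were applied to the array for 1 h in 1× PBS containing 1% milk, 0.2 mg/ml BSA, 0.5% salmon testes DNA and 0.03% Triton X-100. Binding intensity, obtained after Alexa488 anti-GST antibody detection and a 488 nm scan, is the highest Masliner-normalised natural-log median intensity across replicate spots of either probe orientation.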
row,Sequence,gcPBM binding intensity (ln)
1,ATATATATATATATATGTACATAATGCATATAATAT [XGTACX_site6142],10.2 ± 0.56
2,TAAAAAAATAAATATACACACATATATATATATATA [CACACA_site1089],10.2 ± 0.29
3,TCTTAATATGGTAATACACACTAATATACTTTTGTT [CACACA_site4969],8.55 ± 0.31
4,ATATATTTCATTTTTGTACACACAACGTTGGAGGGT [CACACA_site8999],8.84 ± 0.39
5,AATCTTAAAAATATATGTACTAAAAAAAAAAAAAAT [XGTACX_site6195],8.37 ± 0.47
6,TCTTTTAAACAGTACACACACACATCTATATTTATA [CACACA_site6559],8.755 ± 0.078
7,TAAATATAAACACAAACACACACATATATATATATA [CACACA_site7978],10.1 ± 0.42
8,GTGAATATTAAAAAATGTACACAATTATATGTATAT [XGTACX_site4834],8.49 ± 0.28
9,TAATCATAAAAAAATACACACATATATAATATATAT [CACACA_site1983],8.51 ± 0.3
10,GGTATACACAAGTATACACACATATAAATATAAATA [CACACA_site7511],8.5 ± 0.45
11,TAATAAAATGTACACGCATGCAATAGAATATAAAGT [TGCATGCA_site905],10.3 ± 0.79
12,TATAATTGTCTTCACACACACATATATATATATATA [CACACA_site2743],10.2 ± 0.29
13,TATAAAGCAACTGAAACACACAAATTTTTTTTTTTT [CACACA_site3218],8.04 ± 0.46
14,AAAAAAAAAAATATCACACACACATAAATATAAACC [CACACA_site2278],8.77 ± 0.49
15,ATATATATATATACATGTACATATATACATTATATT [XGTACX_site936],9.99 ± 0.45
16,GGATTCAAAAAAAAAAATAAAAGTAAATAATAAATA [TGCATGCA_negctrl_site348],8.27 ± 0.42
17,ATTACATGCAATATATGTACGTAATATATATATATA [XGTACX_site2300],9.91 ± 0.38
18,TTTTTTGCTAAAAAGAGTACTAATAAAAAATTTATT [XGTACX_site5235],8.34 ± 0.34
19,ACATATAATATATATATATATATATATATATATAAT [GTGCAC_negctrl_site648],8.66 ± 0.18
20,TACAAAAAAAGATGATGTACAATGAAAAATAAGAAA [XGTACX_site5840],9.18 ± 0.37
21,ACATGTACAGAAATTTATATATATATATATATATAT [CACACA_negctrl_site1584],10.3 ± 0.33
22,ATCAGATATATATATTGTACATTTATATATAAATCA [XGTACX_site1960],8.46 ± 0.36
23,AATATATTTTTTCACTGTACTTTTATTATATATACA [XGTACX_site8312],8.97 ± 0.36
24,AGAAAAAAGAGGGATACACACAAACATATATTTATA [CACACA_site7122],8.81 ± 0.29
25,TATAATATATTTATATGTACTTATTTATTTATATAT [XGTACX_site6519],8.39 ± 0.34

row,Sequence,gcPBM binding intensity (ln)
1,TTTTTTTTTTTGATGGTGCAATATATTAAATAGAAA,8.86 ± 0.28
2,GCTTCTTAGTATACTTTATAAAATATATATTAAATA [XGTACX_negctrl_site57],8.75 ± 0.47
3,ACAAAAAAATGAAAAGAAAAAGATATACCCCAATAT [CACACA_negctrl_site509],8.99 ± 0.8
4,TCGAACATTAACATAACACACATATATATATATATA [CACACA_site2900],10.2 ± 0.32
5,TATTATTTTAATTATTCACACATTATTATAAAAATT [CACACA_site5538],8.3 ± 0.33
6,TATATACATATATATACACACATATATATATTTTAT [CACACA_site3788],8.26 ± 0.4
7,TATATATATAAATACACACACACATATATATATATA [CACACA_site4585],10 ± 0.16
8,CTAAAGTAAATTTAAGCACACACAACGAATTTTTAT [CACACA_site8599],8.65 ± 0.45
9,TATATATGTTTTTATGTACACACTTTTAACCTAAGA [CACACA_site1149],8.71 ± 0.36
10,TTTATTCTCAAACACACACACATATATATATATATA [CACACA_site2895],10.2 ± 0.51
11,ACTAATTACTATAAAACACACATATATATATATATA [CACACA_site2591],10.2 ± 0.29
12,AGTATACACAGACACACACACACATATATATATATA [CACACA_site8510],10.2 ± 0.23
13,TTATTGTAAATATATGCATGTGCAAAATGAAAAAAA [TGCATGCA_site399],9.07 ± 0.18
14,TATATAAATATAATATGTACATATAATATGTATATA [XGTACX_site8120],8.36 ± 0.26
15,TATATATAAAGGTGTACACATATATATATATCTGTA [CACACA_site5311],8.45 ± 0.17
16,AAAAAAATAAATAAATGTACACATATATATATATAT [XGTACX_site4350],10.2 ± 0.47
17,ATATATTTCTGTCAAGCACACATAATATTAATATAT [CACACA_site7993],8.86 ± 0.45
18,ATATTATATAATAATGCATGCACCTTATTTTCATTT [TGCATGCA_site405],10.2 ± 0.44
19,ATATTATCATTTTTTTTAATGGAAAAAAAAAAAAAA [CACACA_negctrl_site1298],8.2 ± 0.61
20,TATATACATGCATATACACACATATATTTATTTATA [CACACA_site6327],8.7 ± 0.33
21,ATATATATATATATATGTACTTATTTATTTATATTA [XGTACX_site4646],10.3 ± 0.39
22,TAAACATAAATATACACACAAACATATATGTATTTT [CACACA_site1214],8.51 ± 0.32
23,TACCTAAATAAATGGACACACACATATATATATATA [CACACA_site8407],10.1 ± 0.3
24,ATTTTTAAATACAGTACACACATGGGTTTAAATTAT [CACACA_site2884],8.63 ± 0.38
25,ATTTATATTTTATATACACACATGAACTTATATGGA [CACACA_site3167],8.37 ± 0.41

row,Sequence,gcPBM binding intensity (ln)
1,ATAATTAATGATGTATGTACGGAATTTATATATTTG [XGTACX_site5685],8.4 ± 0.33
2,ATATATATATATATATGTACATATGTCAACTGTCTA [XGTACX_site8636],10.3
3,TGTAGATAAAATAAACGTACGTATTGATTTTTTTCA [XGTACX_site1610],8.26 ± 0.41
4,TATATATATACTTAATGTACATATATATATATATAT [XGTACX_site3102],10.3 ± 0.2
5,TGAACAATATATAATAGTACATATTTATTTTTTTCT [XGTACX_site4256],8.13 ± 0.2
6,ATATATATATATATGTGTACATATAAGATAGAAGAA [XGTACX_site3198],10.2 ± 0.35
7,CTGAAATTAACAAAAGTGCATAAAAATAAAAAATAT [GTGCAC_site9652],8.99 ± 0.29
8,TTAACCTTTATATAATACGTATCATCCTCATATATA [CACACA_negctrl_site86],8.95 ± 0.61
9,AATATATGTTAAAATGGTACACAATTATTATATATT [XGTACX_site6407],8.46 ± 0.4
10,GTTATTAAATAATTCACACACATATATAAATAAATA [CACACA_site7129],8.31 ± 0.48
11,AGAATATTTATATGATGTACTTATATATATATATAT [XGTACX_site3021],9.97 ± 0.47
12,TATATATATATGTGCACACATAATAAAAAAAAAAAT [CACACA_site3831],9.9 ± 0.11
13,AATATATTCCACATGTGTACATATATATATATATAT [XGTACX_site8006],10.3 ± 0.24
14,TGAATACTTATGTTCGCACACATGCAAATTAAAAAA [CACACA_site4048],8.62 ± 0.22
15,TATAAATAAAAACACACACACATATATATATATATA [CACACA_site2319],10.1 ± 0.32
16,AAAAAAAAAAAAAAGAGTACATTTATTTATATATCT [XGTACX_site2381],8.23 ± 0.19
17,GTATATATATATATATATATATATTTTTATTTATTT [CACACA_negctrl_site589],8.65 ± 0.18
18,AAAAAAAAAATTCATTGTACATATATATATATATAT [XGTACX_site8346],10.2 ± 0.22
19,TAAAGGAGCCTATGAACACACACATGTACTTATATT [CACACA_site9351],8.56 ± 0.4
20,TATATATATATATATACATGCATACAATTTTATGAG [TGCATGCA_site466],10.2 ± 0.29
21,ATACAATAATATAAATGTACAAATTATATCTTCATT [XGTACX_site8994],8.37 ± 0.33
22,ATGCATATATTTATGTGTACATATATTTGTAGGGGG [XGTACX_site6063],10.6 ± 0.19
23,CGCATGCAATGTTAATGTACATATATATATATATGT [XGTACX_site3316],9.395 ± 0.049
24,TATATATATATATATACATGCATATATATAATATAT [TGCATGCA_site763],10.1 ± 0.52
25,AAAATTATATATTATAGTACATAAAATTTTGATATA [XGTACX_site994],8.39 ± 0.35

row,Sequence,gcPBM binding intensity (ln)
1,TTTCATTAATCTAATAGTACAGAAAATTGAGAAAAA [XGTACX_site8395],8.72 ± 0.34
2,ATATATCTACATATATGTACATATATGTATATGTAT [XGTACX_site5432],8.41 ± 0.2
3,CCTACAATTCGTAATACACACACATATATATATATA [CACACA_site9251],10.2 ± 0.16
4,TAAATAAATACATACACACACATACATATATATATA [CACACA_site3129],9.86 ± 0.26
5,ATTTAAAAAATATATTGTACATATTTTATTATGTTT [XGTACX_site2984],8.29 ± 0.35
6,TATTATAATTAATATACACACGCTTATATATATATA [CACACA_site75],9.93 ± 0.3
7,TATGTATCAAATAAATGTACATATATATATATATAT [XGTACX_site2189],10.1 ± 0.49
8,TGAAATGATATATAAACACACATATATATATATATA [CACACA_site3511],10 ± 0.36
9,TTTTTTAAATGTATTAAAATTATATATATATATATA [GTGCAC_negctrl_site570],10.2 ± 0.25
10,TAATATAACAAAAAAATAAAATAAAATAAAAAATAA [CACACA_negctrl_site109],8.4 ± 0.41
11,ATTATTTAGAAATGAGCACACAAAAAGAAGAATTTT [CACACA_site7913],8.65 ± 0.52
12,TAAAAAAAAAAAATGTGTACATATTATATATATCTT [XGTACX_site2615],8.22 ± 0.3
13,TATATAATACGAATTTGTACATATTAAATAAATTAT [XGTACX_site93],8.41 ± 0.37
14,CTCATAATTTCTGAACGTACGTATTTCTCATTTTTA [XGTACX_site7296],8.83 ± 0.44
15,TTCAAAATAAAAAATTCACACACATATATATATATA [CACACA_site8653],10 ± 0.45
16,ATTATGTTAATAATATGTACATATATCTACATATAT [XGTACX_site7978],8.37 ± 0.33
17,TATCATTTTGTATATAGTACATATATAAAATCGTTA [XGTACX_site3875],8.35 ± 0.29
18,TTCTCATCCTTACATACACACACATATATATATATA [CACACA_site7914],10.3 ± 0.11
19,TATTTGTTGTGAGTCACACATATATATATATATATA [CACACA_site4240],10.3 ± 0.42
20,ATACATATATACATATGTACATATATATATATATAT [XGTACX_site8206],9.9 ± 0.39
21,ATAAATATATATATCACACATATATAATTATATATA [CACACA_site4787],8.46 ± 0.3
22,ATTATTAATAATTGTGTGCACAAATATTTATATGCT,8.86 ± 0.092
